These results are taken from PubChem BioAssay AID430 (Sanford-Burnham Center for Chemical Genomics, 2006).

Structures are written as SMILES. The whole screen tested about 63,000 compounds, of which about 1,100 (1.7%) were called active. The sample holds actives, similar compounds and a random draw of the others, so the mix is not that of the screen. Cut-off read from the data, not from the text of the source: active = cytotoxicity above about 50%; inactive = the rest. Results with a measured potency or affinity are listed apart.

A short description of the assay: cytotoxicity in HPDE-C7 cells, cell-based, fluorescence, HTS (AID 430).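 Note: cells exposed to compound for 48 hours before viability readout; 0% = vehicle and 100% = reference cytotoxic drug.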 As to conditions: HPDE-C7 pancreatic duct cells viability, at 10 µM, active compounds read high.
As for `O=C(O)CC1C(=O)NCCN1C/C=C/c1ccccc1` (configuration not stated), the cytotoxicity is -5.3% (inactive). With `c1ccc2c(c1)[nH]c1c(N3CCC4(CC3)OCCO4)ncnc12` the figure was -10.6% (inactive); with `COc1cc(S(=O)(=O)N2CCN(c3ccccc3)CC2)ccc1Cl`, -12.6% (inactive). With `C/C=C/COC(=O)c1[nH]c2c(c1C)C(=O)CC(c1ccc(N(C)C)cc1)C2` (configuration not stated) the figure was 11.6% (inactive).

Regarding `COCCN(CCOC)S(=O)(=O)c1ccc(C(=O)Nc2nnc(C)o2)cc1`, the cytotoxicity is -6.2% (inactive).

As for `CCCn1c(=O)c(C(=O)Nc2nnc(C)s2)c(O)c2ccccc21`, the cytotoxicity was 75.2% (active). With `Cc1nc(-c2ccccc2)cc(N2CCCC2)n1` the figure was -14.7% (inactive). Then `CCCc1nnc(NC(=O)c2cccc(OC)c2)s1`, with -16.1% (inactive); and `CC1(C)Cc2nc3oc4c(=S)nc[nH]c4c3cc2CO1`, with -4.7% (inactive).

In the case of `COc1ccc(NC(=O)C2CCN(S(=O)(=O)c3cccc4cccnc34)CC2)cc1`, the cytotoxicity was -6.3% (inactive).

Turning to `O=C(OCCN1CCOCC1)c1cccnc1`, the cytotoxicity was 0.3% (inactive). Then `CCOC(=O)Cc1csc(NC(=O)c2cccc(N3C(=O)CCC3=O)c2)n1`, with -14.9% (inactive); and `Cc1ccc2[nH]c3c(c2c1)CCC3=O`, with -7.5% (inactive). As for `Cc1ccc(-c2cc(-c3ccc(C)o3)nc(N)c2C#N)cc1`, the cytotoxicity was 20.9% (inactive).

For the compound `CCOc1ccc(S(=O)(=O)n2cnc3cc(C)c(C)cc32)cc1`, the cytotoxicity is 8.7% (inactive). Then `COc1ccc(Cn2c3nc4ccccc4nc3c3c(=O)n(Cc4ccco4)cnc32)cc1`, with 20.7% (inactive); and `COc1ccc2c(c1)[nH]c1c(=O)n(CCN3CCCC3)cnc12`, with -19.4% (inactive); and `CCOc1ccc(NC(=O)c2ccccc2NC(=O)CN2CCN(C(C)=O)CC2)cc1`, with -0.6% (inactive). Then `COc1ccc(NC(=O)N(CCC(C)C)C(C)c2ccccn2)c(OC)c1` (configuration not stated), with -1.9% (inactive).

For `Cc1cc2c(c(=O)o1)C1(C(=O)N(C)c3ccccc31)C(C#N)=C(N)O2` (configuration not stated), the cytotoxicity was -8.3% (inactive). Then `COc1ccccc1NC(=O)CSc1nnnn1-c1ccc2c(c1)OCO2`, with -9.1% (inactive); and `O=C(CSc1nnc(-c2ccc(Cl)cc2)n1Cc1ccco1)c1cccs1`, with -6.2% (inactive).

Consider `CCOC(=O)c1ccc(NC(=O)CSc2nc3c(c(=O)n2CC)SC(C)C3)cc1` (configuration not stated), for which the cytotoxicity is 55.3% (active). With `CCc1ccc(NC(=O)CSC2=C(C#N)C(c3ccco3)C3=C(CCCC3=O)N2)cc1` (configuration not stated) the figure was -0.7% (inactive); with `CCn1c(=O)c(C(=O)Nn2c(C)nc3ccccc3c2=O)c(O)c2ccccc21`, 21.7% (inactive). With `Cc1ccc(O)c(-c2cc(C(=O)Nc3ccc(S(=O)(=O)N4CC(C)OC(C)C4)cc3)[nH]n2)c1` (configuration not stated) the figure was -29.9% (inactive). With `CCOC(=O)c1cccc(NC(=O)c2cnc3ccccc3n2)c1` the figure was 0.8% (inactive); with `CCOC(=O)c1ccc(NC(=O)N2CCc3ccccc32)cc1`, 5.4% (inactive); with `Fc1ccc(-c2ccc(-c3nn4c(-c5ccco5)nnc4s3)o2)cc1`, 73.5% (active).

Regarding `COc1cccc(OC)c1-c1nn2c(-c3cc(-c4ccccc4)n[nH]3)nnc2s1`, the cytotoxicity was 68.9% (active).

Take `COc1cc(OC)c(C(=O)COc2ncnc3ccccc23)c(OC)c1`: the cytotoxicity is -5.8% (inactive). Then `CC(C)(C)Nc1cccccc1=O`, with -8% (inactive); and `CC(NC(=O)Cn1cnc2c1c(=O)n(C)c(=O)n2C)c1ccccc1` (configuration not stated), with -1.6% (inactive). With `CCN(C(=O)CSc1nnc(Cn2nnc3ccccc32)o1)c1nc(-c2ccccc2)cs1` the figure was -7.6% (inactive). With `O=C(c1ccc(Cl)cc1)C1CCN(C(=O)NC2CCCCC2)CC1` the figure was -11.6% (inactive); with `COc1ccc(-n2c(Cc3cccn3C)nnc2SCC(=O)NC2CCCCC2)cc1`, -11.2% (inactive); with `FC(F)(F)c1cc(-c2ccco2)nc(NCc2ccco2)n1`, 0.5% (inactive). On to `Cc1c(S(=O)(=O)N2CCN(c3cccc(C(F)(F)F)c3)CC2)c(=O)n(C)c(=O)n1C`, for which the cytotoxicity is 5.2% (inactive). Then `COc1cccc(Oc2cnc(N)nc2-c2ccc(OC)cc2O)c1`, with 52% (active); and `Cc1cccc(C)c1NC1=NC(C)(C)N=C(N)N1`, with 10.8% (inactive). With `CCNC(=O)N1c2ccc(OC)cc2C(C)=CC1(C)C` the figure was 3.2% (inactive); with `c1ccc(-c2nc(N3CCN(c4ccccc4)CC3)nc(-n3ccnc3)n2)cc1`, 43% (inactive); with `Nc1nc2n(n1)C(c1cccc(Cl)c1)CC(c1ccc(F)cc1)N2` (configuration not stated), 10.8% (inactive).

As to `CCc1nnc(NC(=O)NCN2C(=O)C3C4C=CC(C4)C3C2=O)s1` (configuration not stated), the cytotoxicity was 3% (inactive). With `Cc1cc(=O)[nH]c(SCc2cccc(Br)c2)n1` the figure was 2.7% (inactive); with `CN1CCN(/C=C2\SC(=S)NC2=O)CC1`, -23.4% (inactive). Then `O=C1c2[nH]nc(-c3ccccc3O)c2C(c2ccccc2)N1Cc1ccco1` (configuration not stated), with 21.9% (inactive). For the compound `CCOc1ccccc1C1NC(=O)NC(C)=C1C(=O)OC1CCCCC1` (configuration not stated), the cytotoxicity was 1.9% (inactive). With `c1ccc(N(c2ccccc2)c2nc(N3CCOCC3)nc(N3CCOCC3)n2)cc1` the figure was 4.8% (inactive); with `Cc1nn(-c2ccccc2)c2c1C1(C(=O)N(C)c3ccccc31)N(c1ccccc1)C(=O)N2` (configuration not stated), -21.2% (inactive). With `COC(=O)c1ccc(OC(=O)c2ccco2)cc1` the figure was -14.5% (inactive). With `Cc1cc(C)c2ccc(N)nc2c1O` the figure was 111% (active); with `CC1Cc2ccccc2N1C(=O)Cn1nnc(-c2ccccc2NC(=O)C2CCC2)n1` (configuration not stated), -11.1% (inactive); with `COC(=O)CC(=O)CSc1nc2c(cc1C#N)CCCCC2`, 10.3% (inactive). For the compound `CCCn1c(NC(=O)c2ccccc2)nc2ccccc21`, the cytotoxicity was -20.2% (inactive).

For `COc1ccc(C)cc1NS(=O)(=O)c1ccc(NS(=O)(=O)c2ccc(NC(C)=O)cc2)cc1`, the cytotoxicity is -5.6% (inactive). With `COc1cccc(N2CCN(C(=O)c3[nH]c(C)c(C(C)=O)c3C)CC2)c1` the figure was 53.6% (active); with `Cc1cc(C)cc(OCC(=O)Nc2ccc(N3CCN(S(C)(=O)=O)CC3)cc2)c1`, -17.3% (inactive); with `O=C1CSC(=S)N1c1cccnc1`, -9.7% (inactive). Regarding `O=S(=O)(NCc1cccs1)c1cccc2cccnc12`, the cytotoxicity is -9.6% (inactive). Then `Cn1c(CNC(=O)c2ccc(F)cc2)nc2ccccc21`, with 0.8% (inactive); and `O=c1oc2ccc3ccccc3c2cc1-c1nnc(-c2ccccc2)o1`, with 13.4% (inactive); and `CCC(C)NCC(O)COCc1ccc(Cl)cc1` (configuration not stated), with 9.9% (inactive). Then `CC1(C)Nc2ccc(O)cc2-c2c1ssc2=S`, with 67.4% (active); and `Nc1ccc2c(c1)-c1ccccc1S(=O)(=O)N2`, with 14.6% (inactive); and `Cc1ccc(S(=O)(=O)Cn2nnnc2C(CC(C)C)N2CCN(C(=O)c3ccco3)CC2)cc1` (configuration not stated), with 4.4% (inactive). With `Cc1nc(Sc2nnnn2C)c2c3c(sc2n1)CCC3` the figure was 76.2% (active).
